This passage reports growth results from PubChem BioAssay (NCI).

Molecules are shown by their SMILES. About 83,000 compounds went through this panel and 20% of them were active in at least one assay; those are over-represented in the sample as a whole.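 Each cell line was grown in a 96-well plate and treated with one concentration of compound for 48 hours. Values below 10 were considered active.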 Unmarked numbers belong to inactive results. The source made the active and inactive calls.

The assay has as its system MDA-MB-468 breast. The experiment in a line: NCI-60 one-dose screen, 48 h (100 = growth as untreated, 0 = no growth, -100 = all killed). To be noted: 10 µM unless noted.
As to `Brc1ccc2c(c1)c(-c1nc(-c3c[nH]c4ncccc34)cs1)cn2CCCN1CCCCC1`, the growth was -15% (active). Turning to `Cc1[nH]ccc2cc3nc4ccccc4c3cc12`, the growth was 10.7%.

Turning to `CC(CNC(Cc1ccccc1)c1ccccc1)NC(Cc1ccccc1)c1ccccc1` (centres undefined), the growth is 14.5%.

On to `Nc1cccc(-c2ccc(COc3ccc(CC4SC(=O)NC4=O)cc3)cc2)c1` (centres undefined), for which the growth was 29.4%. Turning to `COc1ccc(-c2nn(-c3cccc(Cl)c3)cc2/C=C2\NC(=S)N(c3ccc(Cl)cc3)C2=O)cc1`, the growth is -56.7% (active). As for `O=C1[C@H]2Cc3c([nH]c4ccccc34)[C@@H](c3ccc(Br)cc3)N2C(=O)CN1C1CCN(Cc2ccccc2)CC1`, the growth is -4.01% (active). In the case of `CCOC(=O)Cc1cnn(C)c1NC(=O)c1ccc(Cl)cc1NC(C)=O`, the growth was 89.9%. `CCC/C=C(/C(C)=O)C(=O)OCC`: the growth was 88.3%. In the case of `CNC(=O)Nc1ccc(Nc2cc(-c3ccc(-n4cccn4)cc3)[nH]n2)c(C)c1`, the growth is 96.3%. As to `O=P([O-])(O)OP(=O)([O-])O.[NH-][C@H]1CCCC[C@@H]1[NH-].[OH-].[OH-].[Pt+4]`, the growth was 102%.

For the molecule `COc1ccc(C(OCC2OC(n3ccc(NC(=O)c4ccccc4)nc3=O)C(O)C2O)(c2ccccc2)c2ccccc2)cc1` (centres undefined), the growth is 45.9%. For the molecule `COc1ccc(-c2c(-c3ccccc3)noc2N)cc1OC`, the growth was 85.7%. Consider `Cc1nn2c(-c3nc4ccc(Cl)cc4[nH]3)c(-c3ccc(F)cc3)nc2s1`, for which the growth is 102%. In the case of `COC(=O)c1cc2oc(/C=N/NC(=O)c3cc4oc(-c5cccc(C(F)(F)F)c5)cc4[nH]3)cc2n1Cc1ccccc1`, the growth is 106%. In the case of `CCN(CC)CCNC(=O)n1cc(-c2ccncc2)c(-c2cc(Cl)cc(OC)c2)n1`, the growth is 80.5%. `Cc1cc(N(CCCNc2ccnc3cc(Cl)ccc23)Cc2ccco2)nc(N2CCN(C)CC2)n1`: the growth was 73.7%. For `COc1cc(Cl)cc(-c2nn(C(=O)NCCN3CCOCC3)cc2-c2ccncc2)c1`, the growth was 27.6%. `Clc1ccc(/C=C/c2ccccn2)cc1`: the growth is 38.3%. `CC(C)(C)NCCC(O)c1cc(C(F)(F)F)nc2c(C(F)(F)F)cccc12` (centres undefined): the growth was 70.9%. The result for `O=c1cc/c(=N\Nc2ccccc2)c(=O)/c1=N/Nc1ccccc1` reads 106%. Consider `O=C(O)c1cccc2c1C(=O)N(c1ccc3c(c1)Cc1ccccc1-3)C2=O`, for which the growth is 107%. For the molecule `CCN1C(=O)N(CC)C2C1NN=c1s/c(=C\c3cccs3)c(=O)n12` (centres undefined), the growth was 15.3%.

Turning to `OC(c1ccc(F)c(C(F)(F)F)c1)c1cnccc1NC1CCCCC1` (centres undefined), the growth is 9.9% (active). On to `O=C(O)CC1Sc2ccccc2NC1=O` (centres undefined), for which the growth was 163%.
